According to PubChem BioAssay (NCATS):
Values joined by “and” are separate entries in the source; they are usually repeats but may differ in a detail not shown here. Identical values can stand only once. Results filed as inconclusive are left out. Active and inactive are the calls of the source. Unless noted, the call rests on the fitted dose curve; in most records, active means well fitted curve in the direction sought with a large enough effect; inconclusive means small, poorly fitted or top-dose-only effect, or another doubt; inactive means no such curve, though single readings can be large; an effect the other way counts as inactive or inconclusive.

Columns and labels:
[1] = Validation screen for small molecules that induce genotoxicity in human embryonic kidney (HEK293T) cells expressing luciferase-tagged ELG1 (AID 493106); further: 0% is about no effect
Procedure, shortened: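 qHTS format; 2,000 HEK293T ELG1-luc cells/well; 23 nL compound via pin tool; 16 hr, 37 °C/5% CO2; ONE-Glo, 30 min RT; luminescence read.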

[2] = molecular target: ATPase family AAA domain-containing protein 5 (Homo sapiens) (UniProt Q96QE3); test: Validation screen for small molecules that inhibit ELG1-dependent DNA repair in human embryonic kidney (HEK293T) cells expressing luciferase-tagged ELG1 (AID 493107);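 further: cells co-treated with the DNA-damaging agent 5-fluorouridine alongside compound; series mostly up to about 46 µM; on the % scale 0 is the no-effect control and ±100 the full control effect; inhibitors lower the ELG1-luciferase luminescence signal; nearly all actives have a fitted effect of over 70% in size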
Procedure, shortened: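 ELG1-luciferase HEK293T reporter; 5-fluorouridine + compound/DMSO, 16 hr, 37 °C, 5% CO2; ONE-Glo 30 min RT; luminescence read, qHTS format.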

[3] = molecular target: Thyrotropin-releasing hormone receptor (Homo sapiens) (UniProt P34981); test: qHTS for Small Molecule Agonists and Allosteric Enhancers of Human TRH Receptor: Validation Screen for Agonists (AID 493127;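 active means calcium activation more than 3 SD above the typical response in the agonist read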;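 further: intracellular calcium rise by fluo-8 fluorescence before TRH EC20 addition; 0% is about no effect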); conditions: TRH receptor agonist cell assay; at 2 µM; stronger effect = higher value
Procedure, shortened: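 Read-out: intracellular calcium release measured kinetically by FDSS (fluo-8, ex 480/em 530 nm), 1 reading/s after a 10-cycle baseline. TRHR cells, 2000/well, cultured 18 h at 33.5C, dye-loaded at room temp. Compound-evoked positive calcium signal flags agonists.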

[4] = Nrf2 qHTS screen for inhibitors: Validation (AID 493153; active means well fitted inhibition curve with a large enough effect in the main read-out, with a control signal flat, not every such curve was filed as active); conditions: Potency: luciferase luminescence; viability change: measured here: cytotoxicity max response
Procedure, shortened: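 Concentration-response test in A549 ARE_Fluc reporter cells (5% FBS OPTI-MEM), compound exposure 18-24 h at 37°C, 5% CO2. Cell viability measured first by CellTiter-Fluor fluorescence; ARE-driven luciferase luminescence then measured as Nrf2 activity.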

[5] = qHTS for Inhibitors of Cell Surface uPA Generation: Validation Assay (AID 493164);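 further: RAW 264.7 macrophage cells exposed to compound for 18 h; 0% is about no effect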
Procedure, shortened: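 Compounds are titrated over seven points (2.45 nM–38.3 uM final) onto pre-plated RAW 264.7 cells and incubated for 18 h. Retained intracellular ATP, measured with ATP-Lite, indicates blocked lethal factor entry.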

[6] = molecular target: Galactokinase (Homo sapiens) (UniProt P51570); test: qHTS Validation Assay for Inhibitors of Human Galactokinase (GALK) (AID 493189); further: 0% is about no effect
Procedure, shortened: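 Enzyme activity is inferred from ATP consumption: human GALK phosphorylates galactose (100 uM) using 35 uM ATP for 1 h at room temperature, and luciferase-based Kinase-Glo Plus reports unconsumed ATP.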

[7] = Validation screen for small molecules that induce DNA re-replication in SW480 colon adenocarcinoma cells (AID 504364); further: 0% is about no effect
Procedure, shortened: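 Read-out: total Hoechst intensity of nuclei by fluorescence scanning imager; hits raise the fraction of nuclei with elevated DNA content. Cells received compound for 48 hr at 37 C before a 40 min stain.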

[8] = molecular target: Peptidyl-prolyl cis-trans isomerase NIMA-interacting 1 (Homo sapiens) (UniProt Q13526); test: qHTS Validation Assay to Find Inhibitors of Pin1 (AID 504536; active means well fitted inhibition curve with a large enough effect in the polarisation, with a control signal flat, not every such curve was filed as active; the % refers to the polarisation;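 further: 0% = full Pin1 enzyme wells and -100% = no-enzyme wells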)
Procedure, shortened: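 Fluorescence polarization competition: compounds (titration) displace HiFluor-488-labeled Pin1-1b peptide from Pin1 (0.3 uM final) in pH 7.5 HEPES buffer with DTT, 10 min at room temperature; %Activity normalized to no-enzyme wells, curves fitted.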

[9] = molecular target: Phosphoglycerate kinase, glycosomal (Trypanosoma brucei brucei) (UniProt P07378); test: qHTS Validation Assay to Find Inhibitors of Phosphoglycerate Kinase (AID 504547);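 further: control wells lack PGK and mark full inhibition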
Procedure, shortened: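 Luminescence end-point (Kinase-Glo Plus, 10 min) after a 60 min room-temperature coupled reaction. GAPDH at 100nM final supplies 1,3-BPG to PGK. Buffer: 100mM TEA pH 7.6, 5mM MgCl2, 0.01% Tween-20. Wells lacking PGK served as controls.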

[10] = molecular target: phosphoglycerate mutase (Leishmania major) (UniProt Q4Q090); test: qHTS Validation Assay to Find Inhibitors of Phosphoglycerate Mutase (AID 504548); conditions: Potency: inhibition qHTS;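 further: end-point luminescence from Kinase-GloPlus after the PGAM reaction; series mostly up to about 58 µM; on the % scale 0 is the no-effect control and ±100 the full control effect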
Procedure, shortened: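 L. major PGAM (1.25nM final) was added to substrate buffer and pinned compound, incubated 45 minutes at room temperature, then Kinase-GloPlus added; luminescence read after 10 minutes. Buffer: 100 mM TEA pH 7.6, 5 mM MgCl2, 0.01% Tween-20.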

[11] = molecular target: Ubiquitin carboxyl-terminal hydrolase 1 (Homo sapiens) (UniProt O94782); test: Inhibitors of USP1/UAF1: Pilot qHTS (AID 504865);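 further: rhodamine fluorescence freed from ubiquitin-rhodamine substrate followed over time; top concentration of the series differs between compounds; on the % scale 0 is the no-effect control and ±100 the full control effect; nearly all actives have a fitted effect of over 35% in size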
Procedure, shortened: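 Enzyme-free wells gave the negative control, while test wells held 1nM USP1/UAF1 preincubated with compound for 15 min at room temperature. Ub-Rho at 150nM final started the reaction, and fluorescence at 480/540 nm was recorded kinetically.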

[12] = qHTS for Inhibitors of ATXN expression: Validation (AID 588378); further: series mostly up to about 57 µM; on the % scale 0 is the no-effect control and ±100 the full control effect; nearly all actives have a fitted effect of over 75% in size
Procedure, shortened: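 After a 2 h attachment and 24 h compound incubation, HEK293-ATXN2-FFLuc wells are read for fluorescence at 405 nm excitation/525 nm emission as a viability measure, then for Bright-Glo luminescence reflecting ATXN2 expression.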

[13] = qHTS for Inhibitors of ATXN expression: Validation of Cytotoxic Assay (AID 588349); further: on the % scale 0 is the no-effect control and ±100 the full control effect
Procedure, shortened: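 Cytotoxicity counter-screen: HEK293 cells exposed to compound titrations, 72 hr, 37 degrees C. Read-out is intracellular ATP (CellTiter Glo luminescence) as a viability measure.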

[14] = molecular target: DNA dC->dU-editing enzyme APOBEC-3G (Homo sapiens) (UniProt Q9HC16); test: qHTS for inhibitors of Vif-A3G interactions: Validation (AID 588379); further: 0% is about no effect
Procedure, shortened: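 Yellow fluorescence (Ex 488, Em 500-530) of Vif-coexpressing HeLa A3G-eYFP cells, scanned by Acumen cytometer, reports blocked A3G degradation. Cells plated at 700/well overnight at 37 deg C before compound addition, then a further overnight compound incubation at 37 deg C.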

[15] = molecular target: Estrogen receptor (Homo sapiens) (UniProt P03372); test: qHTS assay for small molecule antagonists of estrogen receptor alpha signaling (AID 588513; active means well fitted curve in the direction sought with a large enough effect in the signal ratio, with a control signal flat, not every such curve was filed as active; the % refers to the signal ratio; further: on the % scale 0 is the no-effect control and ±100 the full control effect)
Procedure, shortened: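 Antagonist-mode qHTS in ER-alpha-UAS-bla HEK 293 cells: compound titration, 0.5nM estradiol for 18 h, CCF4 fluorescence, Hill-derived IC50.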

[16] = molecular target: Estrogen receptor (Homo sapiens) (UniProt P03372); test: qHTS assay for small molecule agonists of estrogen receptor alpha signaling (AID 588514; calls by dose curve; further: nearly all actives have a fitted effect of over 70% in size; further: potency means the concentration at half of the fitted maximal effect;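 on activation: 0% = vehicle only and 100% = reference agonist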)
Procedure, shortened: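 Read-out: CCF4 fluorescence from a beta-lactamase reporter in ER-alpha-UAS-bla HEK 293 cells after 18 hrs of compound exposure at 37 C. Normalized to 20 nM 17-beta-estradiol (100%) and DMSO (0%).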

[17] = molecular target: ATP-dependent 6-phosphofructokinase (Trypanosoma brucei brucei) (UniProt O15648); test: qHTS Assay to Find Inhibitors of T. brucei phosphofructokinase: hit validation (AID 492961);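 further: luminescence reports ADP formed as PFK phosphorylates fructose-6-phosphate with ATP; series mostly up to about 51 µM; on the % scale 0 is the no-effect control and ±100 the full control effect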
Procedure, shortened: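 Measures ADP output of PFK (1.25 nM) at 0.1 mM ATP, 0.5 mM F6P, pH 8.0 TEA buffer with 5 mM MgCl2. No-enzyme wells define full inhibition; uninhibited enzyme wells define zero.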

[18] = molecular target: Bile acid receptor (Homo sapiens) (UniProt Q96RI1); test: qHTS assay for small molecule antagonists of farnesoid X receptor signaling (AID 588526; calls by dose curve; further: on the % scale 0 is the no-effect control and ±100 the full control effect)
Procedure, shortened: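 Beta-lactamase reporter antagonist mode: HEK293T FXR-UAS-bla cells, titrated compound, CDCA stimulation, 16 h 37 C, CCF4 dye 2 h RT. Data normalized to CDCA 50 uM and DMSO; Hill-fit IC50.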

Sequence of Estrogen receptor (Homo sapiens) (P03372 whole entry, looked up): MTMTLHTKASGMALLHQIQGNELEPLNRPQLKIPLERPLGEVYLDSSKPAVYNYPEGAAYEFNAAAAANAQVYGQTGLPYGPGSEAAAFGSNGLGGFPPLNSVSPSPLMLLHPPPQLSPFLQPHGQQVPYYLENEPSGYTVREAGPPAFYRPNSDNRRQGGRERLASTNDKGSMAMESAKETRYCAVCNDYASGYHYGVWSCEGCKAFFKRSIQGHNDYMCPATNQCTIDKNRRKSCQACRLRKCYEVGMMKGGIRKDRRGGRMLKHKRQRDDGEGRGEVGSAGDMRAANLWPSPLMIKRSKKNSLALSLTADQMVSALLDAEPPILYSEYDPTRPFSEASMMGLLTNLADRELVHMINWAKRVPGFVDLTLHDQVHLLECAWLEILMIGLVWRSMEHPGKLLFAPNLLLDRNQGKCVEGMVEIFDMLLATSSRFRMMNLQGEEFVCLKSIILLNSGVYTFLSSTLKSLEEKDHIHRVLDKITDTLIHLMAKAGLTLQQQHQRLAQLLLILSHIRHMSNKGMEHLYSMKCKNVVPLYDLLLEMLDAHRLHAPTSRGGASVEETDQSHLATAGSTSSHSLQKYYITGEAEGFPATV
Sequence of ATPase family AAA domain-containing protein 5 (Homo sapiens) (Q96QE3 whole entry, looked up, the tested form may be a part): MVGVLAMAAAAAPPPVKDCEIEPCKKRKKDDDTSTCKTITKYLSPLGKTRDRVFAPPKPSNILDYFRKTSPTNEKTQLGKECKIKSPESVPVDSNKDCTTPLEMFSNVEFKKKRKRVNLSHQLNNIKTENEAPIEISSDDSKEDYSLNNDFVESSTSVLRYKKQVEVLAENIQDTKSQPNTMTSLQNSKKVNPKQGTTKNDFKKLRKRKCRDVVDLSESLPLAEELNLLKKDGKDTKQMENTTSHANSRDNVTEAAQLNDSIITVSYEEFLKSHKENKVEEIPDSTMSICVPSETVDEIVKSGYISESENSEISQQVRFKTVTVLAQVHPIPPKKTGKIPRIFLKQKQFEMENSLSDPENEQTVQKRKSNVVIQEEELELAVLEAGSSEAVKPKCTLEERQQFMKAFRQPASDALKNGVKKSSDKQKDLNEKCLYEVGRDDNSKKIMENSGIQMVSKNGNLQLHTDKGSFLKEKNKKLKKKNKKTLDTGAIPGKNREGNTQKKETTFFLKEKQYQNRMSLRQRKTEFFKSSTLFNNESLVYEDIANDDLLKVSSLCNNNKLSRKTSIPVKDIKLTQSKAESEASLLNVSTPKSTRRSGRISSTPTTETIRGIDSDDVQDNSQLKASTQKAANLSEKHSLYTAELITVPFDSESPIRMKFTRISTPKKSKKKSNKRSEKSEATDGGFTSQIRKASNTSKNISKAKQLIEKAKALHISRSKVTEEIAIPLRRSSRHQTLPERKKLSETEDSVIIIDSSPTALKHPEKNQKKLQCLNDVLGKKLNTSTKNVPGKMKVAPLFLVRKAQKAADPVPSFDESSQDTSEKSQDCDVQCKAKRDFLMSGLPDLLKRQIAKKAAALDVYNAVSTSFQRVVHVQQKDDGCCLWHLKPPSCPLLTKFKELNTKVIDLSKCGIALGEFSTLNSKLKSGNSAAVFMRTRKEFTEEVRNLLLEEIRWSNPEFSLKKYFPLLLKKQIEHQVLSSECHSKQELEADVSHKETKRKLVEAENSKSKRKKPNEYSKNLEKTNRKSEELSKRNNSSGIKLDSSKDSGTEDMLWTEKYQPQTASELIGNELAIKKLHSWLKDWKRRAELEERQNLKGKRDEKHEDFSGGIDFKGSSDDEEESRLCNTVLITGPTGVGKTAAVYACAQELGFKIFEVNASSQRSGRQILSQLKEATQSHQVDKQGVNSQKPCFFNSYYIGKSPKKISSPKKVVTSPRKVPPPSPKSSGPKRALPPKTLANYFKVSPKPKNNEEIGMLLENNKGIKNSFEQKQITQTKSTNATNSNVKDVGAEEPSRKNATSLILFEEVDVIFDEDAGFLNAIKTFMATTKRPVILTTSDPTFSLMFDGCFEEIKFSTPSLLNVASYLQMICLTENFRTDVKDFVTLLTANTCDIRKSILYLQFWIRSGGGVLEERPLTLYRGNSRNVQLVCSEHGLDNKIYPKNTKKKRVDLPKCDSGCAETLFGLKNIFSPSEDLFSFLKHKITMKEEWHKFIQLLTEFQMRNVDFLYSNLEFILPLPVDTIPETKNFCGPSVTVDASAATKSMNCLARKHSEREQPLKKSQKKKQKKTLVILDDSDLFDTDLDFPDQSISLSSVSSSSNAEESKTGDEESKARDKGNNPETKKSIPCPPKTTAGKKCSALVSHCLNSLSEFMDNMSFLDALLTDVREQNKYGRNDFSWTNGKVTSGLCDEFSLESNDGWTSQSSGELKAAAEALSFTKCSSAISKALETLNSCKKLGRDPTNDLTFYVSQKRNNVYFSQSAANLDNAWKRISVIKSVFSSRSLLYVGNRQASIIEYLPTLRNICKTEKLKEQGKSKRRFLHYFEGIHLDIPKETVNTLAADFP
Sequence of Galactokinase (Homo sapiens) (P51570 whole entry, looked up): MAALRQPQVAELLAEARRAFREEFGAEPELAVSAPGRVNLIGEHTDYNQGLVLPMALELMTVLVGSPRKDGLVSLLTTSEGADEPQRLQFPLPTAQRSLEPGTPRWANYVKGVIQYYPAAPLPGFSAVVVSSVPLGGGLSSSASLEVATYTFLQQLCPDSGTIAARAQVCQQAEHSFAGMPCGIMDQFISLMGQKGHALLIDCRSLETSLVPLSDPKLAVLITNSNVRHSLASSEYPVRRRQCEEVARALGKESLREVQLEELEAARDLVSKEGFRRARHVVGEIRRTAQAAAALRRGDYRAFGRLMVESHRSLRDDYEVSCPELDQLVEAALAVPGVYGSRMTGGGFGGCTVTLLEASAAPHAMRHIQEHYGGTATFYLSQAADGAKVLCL
Sequence of phosphoglycerate mutase (Leishmania major) (Q4Q090 1-553): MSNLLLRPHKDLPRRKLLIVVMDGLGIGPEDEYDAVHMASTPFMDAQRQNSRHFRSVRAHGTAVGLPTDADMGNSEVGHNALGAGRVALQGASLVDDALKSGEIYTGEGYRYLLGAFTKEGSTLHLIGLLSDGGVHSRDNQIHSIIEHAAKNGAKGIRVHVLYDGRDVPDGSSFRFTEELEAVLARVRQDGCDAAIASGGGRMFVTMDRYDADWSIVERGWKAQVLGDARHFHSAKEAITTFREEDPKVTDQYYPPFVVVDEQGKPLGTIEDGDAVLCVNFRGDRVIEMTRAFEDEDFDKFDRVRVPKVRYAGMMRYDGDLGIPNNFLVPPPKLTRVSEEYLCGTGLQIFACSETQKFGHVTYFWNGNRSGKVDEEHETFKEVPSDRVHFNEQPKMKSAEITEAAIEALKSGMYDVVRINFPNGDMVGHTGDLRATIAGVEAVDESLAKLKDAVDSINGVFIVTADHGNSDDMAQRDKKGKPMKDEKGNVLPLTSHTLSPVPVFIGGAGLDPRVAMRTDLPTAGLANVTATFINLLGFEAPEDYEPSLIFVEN
Sequence of Ubiquitin carboxyl-terminal hydrolase 1 (Homo sapiens) (O94782 whole entry, looked up): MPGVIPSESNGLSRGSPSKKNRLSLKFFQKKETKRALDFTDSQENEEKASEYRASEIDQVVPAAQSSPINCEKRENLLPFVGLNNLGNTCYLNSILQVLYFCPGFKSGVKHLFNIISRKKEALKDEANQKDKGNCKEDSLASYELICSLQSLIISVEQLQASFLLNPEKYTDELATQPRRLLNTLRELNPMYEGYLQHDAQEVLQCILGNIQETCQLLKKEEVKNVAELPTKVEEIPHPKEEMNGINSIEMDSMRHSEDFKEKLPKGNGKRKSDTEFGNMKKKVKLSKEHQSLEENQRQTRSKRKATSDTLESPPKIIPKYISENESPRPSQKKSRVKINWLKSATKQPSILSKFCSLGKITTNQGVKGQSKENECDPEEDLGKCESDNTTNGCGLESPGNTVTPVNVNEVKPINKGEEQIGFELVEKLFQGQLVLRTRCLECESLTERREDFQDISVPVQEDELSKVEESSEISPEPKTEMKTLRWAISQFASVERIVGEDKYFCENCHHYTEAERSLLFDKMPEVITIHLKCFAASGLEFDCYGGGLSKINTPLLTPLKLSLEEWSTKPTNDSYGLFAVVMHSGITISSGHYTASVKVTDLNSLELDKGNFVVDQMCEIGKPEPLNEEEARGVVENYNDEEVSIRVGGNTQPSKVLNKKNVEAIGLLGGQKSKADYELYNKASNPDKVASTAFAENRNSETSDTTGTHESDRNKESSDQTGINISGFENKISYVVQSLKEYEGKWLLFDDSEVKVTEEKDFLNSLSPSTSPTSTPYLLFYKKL
Sequence of Phosphoglycerate kinase, glycosomal (Trypanosoma brucei brucei) (P07378 whole entry, looked up): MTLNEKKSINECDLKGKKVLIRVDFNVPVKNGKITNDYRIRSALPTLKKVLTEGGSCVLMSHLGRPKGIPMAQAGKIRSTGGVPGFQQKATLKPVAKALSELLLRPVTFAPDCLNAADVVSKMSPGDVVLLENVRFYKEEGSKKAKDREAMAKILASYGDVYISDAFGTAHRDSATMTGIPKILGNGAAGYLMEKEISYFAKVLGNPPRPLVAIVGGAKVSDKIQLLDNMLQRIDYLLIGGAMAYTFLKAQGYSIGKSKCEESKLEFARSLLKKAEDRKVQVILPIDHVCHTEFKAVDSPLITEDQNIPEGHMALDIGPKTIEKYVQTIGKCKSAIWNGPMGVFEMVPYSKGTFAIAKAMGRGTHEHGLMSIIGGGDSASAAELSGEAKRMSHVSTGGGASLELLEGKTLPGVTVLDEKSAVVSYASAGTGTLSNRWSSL
Sequence of Thyrotropin-releasing hormone receptor (Homo sapiens) (P34981 whole entry, looked up): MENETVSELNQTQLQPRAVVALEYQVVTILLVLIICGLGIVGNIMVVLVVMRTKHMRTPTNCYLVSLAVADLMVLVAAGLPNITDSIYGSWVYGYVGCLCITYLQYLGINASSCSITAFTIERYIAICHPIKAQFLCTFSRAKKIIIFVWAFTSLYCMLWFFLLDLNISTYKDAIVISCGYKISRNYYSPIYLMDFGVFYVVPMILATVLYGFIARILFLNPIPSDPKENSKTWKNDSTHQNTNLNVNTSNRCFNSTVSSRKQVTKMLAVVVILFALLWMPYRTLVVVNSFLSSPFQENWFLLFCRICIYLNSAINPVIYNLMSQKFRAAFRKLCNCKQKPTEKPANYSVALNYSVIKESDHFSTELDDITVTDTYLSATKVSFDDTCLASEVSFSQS

CN(C)CCC(c1ccc(Cl)cc1)c1ccccn1 (centres undefined)
7.36%: viability change [4]
inactive: Potency [1] | Potency [2] | activation [3] 1.12% | Potency [4] | outcome [5] | Potency [6] | Potency [7] | Potency [8] | Potency [9] | Potency [10] | Potency [11]

CC(=O)N[C@H](C(=O)O)C(C)(C)SN=O
inactive: Potency [1] | Potency [2] | activation [3] 0.812% | Potency [4] | outcome [5] | Potency [6] | Potency [7] | Potency [8] | Potency [9] | Potency [10] | Potency [11] | Potency [12]
-5%: viability change [4]

CN1CCC[C@H]1c1cccnc1
inactive: Potency [1] | Potency [2] | activation [3] 0.5% | Potency [4] | outcome [5] | Potency [6] | Potency [7] | Potency [8] | Potency [9] | Potency [10] | Potency [11] | Potency [13] | Potency [12] | Potency [14] | outcome [15] | Potency [16]
-3.72%: viability change [4]

O=C(O)CCCC[C@@H]1CCSS1
inactive: Potency [1] | Potency [2] | activation [3] 0.438% | Potency [4] | outcome [5] | Potency [6] | Potency [7] | Potency [8] | Potency [9] | Potency [10] | Potency [11] | Potency [13] | Potency [12]
5.5%: viability change [4]

Cc1ccc(C(=O)O[C@H](C(=O)O)[C@@H](OC(=O)c2ccc(C)cc2)C(=O)O)cc1 (tested in a mixture with another compound)
-3.95%: viability change [4]
inactive: Potency [1] | Potency [2] | activation [3] 1.25% | Potency [4] | outcome [5] | Potency [6] | Potency [7] | Potency [8] | Potency [9] | Potency [10] | Potency [11] | Potency [12]

CC(C)NC[C@H](O)COc1cccc2[nH]ccc12
inactive: Potency [1] | Potency [2] | activation [3] 1.12% | Potency [4] | outcome [5] | Potency [6] | Potency [7] | Potency [8] | Potency [9] | Potency [10] | Potency [11] | Potency [13] | Potency [12] | Potency [14]
-1.79%: viability change [4]

c1ccc(-c2ccccn2)nc1
-0.658%: viability change [4]
inactive: Potency [1] | Potency [2] | activation [3] 0% | Potency [4] | outcome [5] | Potency [6] | Potency [7] | Potency [8] | Potency [9] | Potency [10] | Potency [11] | Potency [12]

CN(C)C(N)=NCCC[C@H](N)C(=O)O
inactive: Potency [1] | Potency [2] | activation [3] 0.188% | Potency [4] | outcome [5] | Potency [6] | Potency [7] | Potency [8] | Potency [9] | Potency [10] | Potency [11] | Potency [12]
-5.79%: viability change [4]

Cc1ccc(O)c(-n2nc3ccccc3n2)c1
inactive: outcome [17] | Potency [11]

CCCCCCCCCCCCCCCCCC(=O)O
inactive: outcome [17] | Potency [11] | outcome [15] | Potency [16]

O=C(O)COc1ccc(C(=O)c2cccs2)c(Cl)c1Cl
inactive: outcome [17] | Potency [11]

CC(=O)SCC[N+](C)(C)C
inactive: Potency [1] | Potency [2] | activation [3] 0.875% | Potency [4] | outcome [5] | Potency [6] | Potency [7] | Potency [8] | Potency [9] | Potency [10] | Potency [11] | Potency [13] | Potency [12]
-2.78%: viability change [4]

OCC1O[C@H](O)C(Cl)C(O)C1O (some centres undefined)
inactive: Potency [1] | Potency [2] | activation [3] 0.688% | Potency [4] | outcome [5] | Potency [6] | Potency [7] | Potency [8] | Potency [9] | Potency [10] | Potency [11] | Potency [13] | Potency [12]
4.21%: viability change [4]

NCCCCC(=O)O
inactive: Potency [1] | Potency [2] | activation [3] -0.25% | Potency [4] | outcome [5] | Potency [6] | Potency [7] | Potency [8] | Potency [9] | Potency [10] | Potency [11] | Potency [13] | Potency [12]
11.5%: viability change [4]

C=CC(N)CCC(=O)O (centres undefined)
4.81%: viability change [4]
inactive: Potency [1] | Potency [2] | activation [3] -0.0625% | Potency [4] | outcome [5] | Potency [6] | Potency [7] | Potency [8] | Potency [9] | Potency [10] | Potency [11] | Potency [13] | Potency [12]

CC1(C)S[C@@H]2[C@H](NC(=O)[C@H](NC(=O)N3CCN(S(C)(=O)=O)C3=O)c3ccccc3)C(=O)N2[C@H]1C(=O)O
inactive: outcome [17] | Potency [11]

CCCOC(=O)c1ccc(O)cc1
inactive: outcome [17] | Potency [11] | outcome [15] | outcome [18]
active: Potency [16] 5.01 µM and 3.55 µM

O=C(OCc1ccccc1)c1ccccc1
inactive: outcome [17] | Potency [11] | outcome [18]

Oc1ccc(C2CNCc3sccc32)cc1O (centres undefined)
inactive: Potency [1] | Potency [2] | activation [3] 1.75% | Potency [4] | outcome [5] | Potency [6] | Potency [7] | Potency [8] | Potency [9] | Potency [10] | Potency [11]
-11.4%: viability change [4]

NC(=O)C(c1ccccc1)(c1ccccc1)[C@@H]1CCN(CCc2ccc3c(c2)CCO3)C1
inactive: outcome [17] | Potency [11]

Cc1nc2ccccc2n1Cc1ccc(Cl)cc1
inactive: outcome [17] | Potency [11]

C=CCCCCCCCCC(=O)O
inactive: outcome [17] | Potency [11] | outcome [15] | Potency [16]
